Reference: PubChem BioAssay AID1508600 (Functional Genomics Laboratory (NCATS/FGL), 2020)
In all, about 53,000 sequences went through this assay and about 3,700 (7%) were called active.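 Rule for the calls: active = gene knockdowns whose robust z-score for IL-1 alpha signal is at least 2 or at most -2, so actives lie on both sides; inactive = the rest.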 This excerpt belongs to a sample that is enriched for actives.

experiment: Components of the Cytosolic LPS Sensing Pathway: Gene Identification via Genome-wide siRNA Screen; settings: RAW264.7 macrophages, IL-1a HTRF, actives lie on both sides, screened at 100 nM (by protocol), cells primed 5 h with Pam3CSK4 first;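 note: robust z of the log signal after scaling to non-targeting control siRNA wells of the plate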
Outline: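 Cells (RAW264.7, 1×10^4 per well) were transfected with siRNA at 100 nM and cultured 48h at 37 degrees C. Pam3CSK4 was added for 5 hours; LipidA transfection followed for 24 hour. IL-1a was then measured by HTRF.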

Sequence | z-score
GGCACCAUCUACGACUAUGTT against Gpx5 | -0.649 (inactive)
GGAAGGAAUUGGUUACCUATT against Cep72 | -0.2 (inactive)
GCAUUUGUACAUUGUGACUTT against Ces5a | -2.28 (active)
CGGGAUAGCUGUCCUGUUATT against Mrps14 | 0.127 (inactive)
GGAACUGAUGAUGGACCAGTT against Slc4a1 | 3.39 (active)
GAUCUAUCACCGGUACUGCTT against Gys1 | 0.154 (inactive)
GCAUAUGAUUGUCAUGAGUTT against Olfr319 | -1.47 (inactive)
GGAUCUGGUUGGCAAGCAUTT against Krt33a | 2.87 (active)
GGACAGUUCAGAACAAAUUTT against Ccbe1 | -0.168 (inactive)
CCAGUACCCGUCUGAAAAGTT against Olfr215 | -0.457 (inactive)
GGUCCACACCAGACAUCAATT against Wfdc5 | 0.263 (inactive)
GGAUCCUAAUGAGGACAUUTT against Jchain | 2.75 (active)
GGUUUGAGAAAUUGGACAUTT against Pou6f1 | 3.72 (active)
GCCUAGUGACCCUUUACUATT against Stx1a | 0.51 (inactive)
GGCCUUGUUUUUAAGUAAATT against Atp12a | -0.178 (inactive)
GGAGGAGAUGAUGAAUUUUTT against Etf1 | 0.965 (inactive)
GGAGUCCUCUAAUGUAAAUTT against Elovl4 | 0.0471 (inactive)
GGCUAGCAGGAUCAGCAUCTT against Rnf212 | 0.617 (inactive)
GGGAGCUAAUGAGCAAGGATT against Galk1 | 2.5 (active)
GGCAUCAAGUUCUAUCUGUTT against Slc6a11 | -0.704 (inactive)
GGAUGAAGCCUUCAUCAGGTT against Adcy6 | 0.0162 (inactive)
GGCUGUUGAACAGGUUAUCTT against Mis12 | 0.645 (inactive)

Sequence | z-score
GGGAAAGAAUGGUGUGGAATT against Dlx4 | -1.97 (inactive)
GGUAUUGUGAAACGUACACTT against Ky | 0.914 (inactive)
GGUCAGGCUGAGGAAUUCATT against Cyp2s1 | -0.562 (inactive)
GGUUGUCGCCAGAAUCAAGTT against Slc9a3r2 | 2.28 (active)
GGUUGAUCUAAUGAUUGUGTT against Ccdc34 | 2.5 (active)
GGACUUUUUCACUUUCAAATT against Ugt1a5 | -0.198 (inactive)
CGAUGAUCGGCUCAACAAGTT against Rplp2 | -0.401 (inactive)
GGUCAUUCUUAAUUGUUCATT against Kpna6 | 0.939 (inactive)
CCACAUGAACAAUUUGGGCTT against Rpl9 | 0.0288 (inactive)
GGGACUGCAUACUUAAGUUTT against Amacr | 1.31 (inactive)
GGUACAAAAUGGCUUGUUGTT against Tmem215 | 2.53 (active)
CCUGAUCAACAAACCGGAUTT against Rfxank | 1.29 (inactive)
GCUCAUGUAUGUGAAUUUGTT against Ptx3 | -1.25 (inactive)
GGUAUUCACACUGAAGCCCTT against H2-DMa | 0.108 (inactive)
GGAUGGUGAAAAUCUUGAGTT against Mindy1 | 1.39 (inactive)
GGCUGGUGGAUAAUGAUUGTT against Tmem50b | 2.18 (active)
GCUGUCCUGCCGUAAUAGATT against Oma1 | -0.619 (inactive)
GCCAGAGGAUAACCUAUCGTT against Dsg4 | -0.254 (inactive)
GGCCUACAUUUUAAUUCAGTT against Tmem132c | -0.167 (inactive)
CCCAUCAAAAGAAUCCACATT against Snrnp70 | -2.51 (active)
GCGAUCAGUACUGAAGGAATT against Siglecf | -1.27 (inactive)
CCAUACACAACAUUCCAGATT against Slc39a11 | 0.0339 (inactive)

Sequence | z-score
GGCAAAUGGAAAAUUCUGCTT against Rlim | 0.982 (inactive)
GGAUCAGCAACAGUCUCCATT against 1700029M20Rik | -2.01 (active)
GCAGUUGACCACAGAAAAUTT against BC061237 | -1.35 (inactive)
GGAAGUGAAUAUUGAGUUUTT against Bccip | 2.04 (active)
GGUCCACAAUGGCAUCAUATT against Elf4 | 2.13 (active)
CCAUGUGCGACCUGAUAAUTT against Cmtm7 | 0.155 (inactive)
GCACAACAAGCGAUGUCAUTT against Myo9b | -2.13 (active)
GGGUGAUAGCAAGACACAGTT against Olfr720 | 1.06 (inactive)
GGUGUGUUCAGGAGUUGAUTT against Col12a1 | 0.505 (inactive)
GGUCUUAUUUUGAAGUGUUTT against Cybb | 0.013 (inactive)
GGUGAUUGGUGUAAAAUCUTT against Gdi2 | -1.15 (inactive)
GGGAUGAUUCAAUGGAUAATT against Tbx22 | 0.789 (inactive)
GCCCUCAUUUGUCCUACAUTT against Arhgef2 | 0.202 (inactive)
GGACAUUCUUUAAGAAGAUTT against Tjp3 | -0.584 (inactive)
GGAAUUAAGUCAUCAGGAATT against Slc6a5 | -0.763 (inactive)
GGUCUUUUGUAAAAACCCUTT against Sytl2 | 0.099 (inactive)
GGCACAGAUGUUUUGAGAATT against Surf4 | -0.954 (inactive)
GGGUUUCUUCCCUGAGCUATT against Nxf7 | -1.97 (inactive)
CCAUUGUGUGGUACUUAAATT against Mrm3 | 0.448 (inactive)
GGAAGAAAUGGACCAGCUGTT against Hgh1 | -0.416 (inactive)
CCCACUAAGGAGAUCAGUUTT against Lasp1 | 1.32 (inactive)
GCAAAAGUAUUUUGUGUCCTT against Aamp | 0.241 (inactive)

Sequence | z-score
CGAAUUAAUCUCACAGGAGTT against Vps53 | 0.44 (inactive)
GCCGGAUGGCACAUUCGUATT against Cda | -0.281 (inactive)
GGUCAAUAUCCUCGGACAUTT against Hsd17b13 | -0.386 (inactive)
GGUCUACGUUAUUAUUACCTT against Etv2 | -0.537 (inactive)
GGUGUGUUAAUUUCUAGAUTT against Frs2 | 0.945 (inactive)
GCACCUUGUCAACCAUUACTT against Kctd7 | 0.842 (inactive)
GGAUCAGAUCUUGUGUGACTT against Trim16 | -0.602 (inactive)
GCUCCGAAGAGCUAAUACUTT against Tmem25 | 0.944 (inactive)
GGACUCAAGAGAAAUUCAATT against Nod2 | 2.19 (active)
CCCUCAUUCUCUAGCGUGATT against H2-K1 | -1.07 (inactive)
GGGCCUCUUCCUUAAGCAUTT against Snx8 | -0.382 (inactive)
CCACAAGCAGUGCUCUUUCTT against Cyp3a13 | -2.08 (active)
GGUUCAGCUGACGUAAAAATT against BC048562 | -2.1 (active)
GGCCAUCAGUAUCAGCAAATT against Hip1r | 0.547 (inactive)
GGACAGAAUACGUGAGGAGTT against Septin5 | -0.427 (inactive)
GGAUCUGAAGACAUGGAGATT against H2-M1 | 0.659 (inactive)
GGCCAUAAAAUGGUAGUAUTT against Trim36 | 0.0952 (inactive)
GGCUCUUCACUCAUGUAUGTT against Olfr703 | -0.931 (inactive)
GGCCCACAGUUUGUGACUGTT against Larp7 | -1.1 (inactive)
GCCACGUAGACUGAUAUAGTT against Irf5 | -1.16 (inactive)
CCUCAUCCUUAGUUGUUUUTT against Ift88 | -0.15 (inactive)
CGUGAUGUACAUGCAGGAUTT against Slc48a1 | 2.83 (active)

Sequence | z-score
GGAGAUCUUCAACUGCCACTT against Rps6kl1 | 0.842 (inactive)
GGUUUAUGACAAACUGAAATT against Enpp4 | -0.0826 (inactive)
CGAGAAUUACAGACACUUGTT against Noc4l | 0.962 (inactive)
GGAUGGACUUCGUCAUGAATT against Cplx2 | 0.55 (inactive)
GCAAAUUUUAUAUGCGACUTT against Glipr1 | -0.561 (inactive)
GGACUUUUUCAAAGGUUUUTT against Eif4g3 | 2.37 (active)
GGUUUCAGAGCUAAACCCUTT against Larp4b | 0.235 (inactive)
CCUGAUGGGUUACCUAUGCTT against Col25a1 | -0.379 (inactive)
GGAGGUCUGGAUUAACUGUTT against Cd163l1 | 2.2 (active)
GGACAACACUGUCAAUCAUTT against Olfr922 | -2.39 (active)
GGAGAGCUCCUAUAAUCCUTT against Plau | 0.267 (inactive)
GGUGGCGGGAGAUGUUUUUTT against Pex6 | 0.85 (inactive)
GGCUGUAAUUUUGAACAAUTT against Rnf17 | -1.42 (inactive)
GGCGGAAAAAAAAGUAAUATT against Crebzf | 0.926 (inactive)
GCUGGAUUCUGGUAAAUGGTT against Eif5a | -0.836 (inactive)
GGGUCUCUUGUGGUACAUCTT against Cln3 | 3.41 (active)
GGCCUGAAGACAGACAUGATT against C030016D13Rik | -1.2 (inactive)
GGUACUUCCUACCUAACAGTT against Nipa1 | -0.235 (inactive)
GGUAAUUGAGCUGAGUUCUTT against Rad54l2 | 0.479 (inactive)
